In PubChem BioAssay (NCATS):
Results filed as inconclusive are left out. A call without a number means that no potency is given here. Activity calls are given as the source filed them. Calls follow the shape of the dose curve; as a rule, active = well fitted inhibition curve with a large enough effect; inconclusive = small, poorly fitted or top-dose-only effect; inactive = flat fitted curve, though single readings scatter.

Assays:
Assay in all cases: qHTS profiling for inhibitors of Plasmodium falciparum proliferation (AID 504749); also: nearly all actives have a fitted effect of over 60% in size
Settings in all cases: P. falciparum in erythrocytes, SYBR Green DNA, 72 h; series mostly up to 28.7 µM
[1] = system: HB3
How it was run: (§1)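 Three-day growth assay of blood-stage parasites in erythrocytes (0.3% parasitemia, 2.5% hematocrit) at 37 C, 5% CO2, quantified by SYBR Green DNA staining after overnight detergent lysis.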

[2] = system: ICS
How it was run: as §1

[3] = system: JCK
How it was run: as §1

[4] = system: N140
How it was run: as §1

[5] = system: P93_24
How it was run: as §1

[6] = system: P94_40
How it was run: as §1

[7] = system: PAD
How it was run: as §1

[8] = system: PC15
How it was run: as §1

[9] = system: PC26
How it was run: as §1

[10] = system: PC49
How it was run: as §1
Potency is read from the fitted curve at half-maximal effect.

Structure (SMILES) | Potency [1] | Potency [2] | outcome [3] | Potency [4] | outcome [5] | Potency [6] | outcome [7] | outcome [8] | Potency [9] | outcome [10]
CCN(CC)CCOC(=O)c1ccc(N)cc1 | inactive | inactive | inactive | inactive | inactive | inactive | inactive | inactive | inactive | inactive
CCN(CC)CCNC(=O)c1ccc(N)cc1 | inactive | inactive | inactive | inactive | inactive | inactive | inactive | inactive | inactive | inactive
O=C(O)c1cc(-c2ccccc2)nc2ccccc12 | inactive | inactive | inactive | inactive | inactive | inactive | inactive | inactive | inactive | inactive
Clc1ccc(Cn2c(CN3CCCC3)nc3ccccc32)cc1 | inactive |  | inactive | inactive |  | inactive | inactive | inactive |  | inactive
CC(=O)O[C@]1(C(C)=O)CC[C@H]2[C@@H]3C=C(Cl)C4=CC(=O)[C@@H]5C[C@@H]5[C@]4(C)[C@H]3CC[C@@]21C | inactive | 12.6 µM (active) | inactive | inactive |  |  |  | inactive |  | inactive
CN(C)CCC(c1ccccc1)c1ccccn1 (stereo not given) | inactive | inactive | inactive | inactive | inactive |  | inactive | inactive |  | 
CCCCC1C(=O)N(c2ccccc2)N(c2ccccc2)C1=O | inactive | 11.2 µM (active) | inactive |  |  |  |  | inactive |  | inactive
CC(=O)c1ccc(S(=O)(=O)NC(=O)NC2CCCCC2)cc1 | inactive | inactive | inactive | inactive | inactive | inactive | inactive | inactive | inactive | inactive
CCOC(=O)O[C@]1(C(=O)OCCl)CC[C@@H]2[C@H]3CCC4=CC(=O)C=C[C@]4(C)[C@@H]3[C@@H](O)C[C@@]21C | inactive | inactive | inactive | inactive | inactive | inactive | inactive | inactive | inactive | inactive
COCCCCC(=NOCCN)c1ccc(C(F)(F)F)cc1 |  |  |  |  |  |  |  |  | 6.75 µM (active) | 
C[C@@H](O)[C@H]1C(=O)N2C(C(=O)O)=C(S[C@@H]3CN[C@H](C(=O)N(C)C)C3)[C@H](C)[C@H]12 | inactive | inactive | inactive | inactive | inactive | inactive | inactive | inactive | inactive | inactive
COc1ccccc1N1CCN(CCCNc2cc(=O)n(C)c(=O)n2C)CC1 | inactive | inactive | inactive | inactive | inactive | inactive | inactive | inactive | inactive | inactive
NC(N)=Nc1nc(CSCC/C(N)=N/S(N)(=O)=O)cs1 | inactive | inactive | inactive | inactive | inactive | inactive | inactive | inactive | inactive | inactive
Cc1cnc(C(=O)O)c[n+]1[O-] | inactive | inactive | inactive | inactive | inactive | inactive | inactive | inactive | inactive | inactive
O=C1NC(=O)C(c2ccccc2)(c2ccccc2)N1 | inactive | inactive | inactive | inactive | inactive | inactive | inactive | inactive | inactive | inactive
CC(=O)N[C@@H](CS)C(=O)O | inactive | inactive | inactive | inactive | inactive | inactive | inactive | inactive | inactive | inactive
O=c1[nH]cnc2c1ncn2[C@H]1CC[C@@H](CO)O1 |  | 10 µM (active) | inactive | inactive |  | inactive | inactive | inactive | inactive | inactive

Structure (SMILES) | Potency [1] | Potency [2] | outcome [3] | Potency [4] | outcome [5] | Potency [6] | outcome [7] | outcome [8] | Potency [9] | outcome [10]
CC1=C(/C=C/C(C)=C/C=C/C(C)=C/C(=O)Nc2ccc(O)cc2)C(C)(C)CCC1 | 11.2 µM (active) | 11.2 µM (active) |  | 10 µM (active) |  | 11.2 µM (active) |  |  | 12 µM (active) | 
Cc1cccc(C)c1OCC(C)N (stereo not given) | inactive | inactive | inactive |  |  |  | inactive | inactive | inactive | 
O=C(O)Cc1cccc2ccccc12 | inactive | inactive | inactive | inactive | inactive | inactive | inactive | inactive | inactive | inactive
CC1(C)O[C@H]2C[C@@H]3[C@H]4CCC5=CC(=O)C=C[C@]5(C)[C@@]4(F)[C@@H](O)C[C@]3(C)[C@]2(C(=O)CO)O1 | inactive |  | inactive | inactive | inactive |  |  | inactive | inactive | inactive
CCCNC(=O)NS(=O)(=O)c1ccc(Cl)cc1 | inactive | inactive | inactive | inactive | inactive | inactive | inactive | inactive | inactive | inactive
CC(=O)CCCCn1c(=O)c2c(ncn2C)n(C)c1=O | inactive | inactive | inactive | inactive | inactive | inactive | inactive | inactive | inactive | inactive
C[N+](C)(C)CCCCCC[N+](C)(C)C | inactive | inactive | inactive | inactive | inactive | inactive | inactive | inactive | inactive | inactive
O=C1NCC2(CCN(CCc3ccccc3)CC2)O1 | inactive | inactive | inactive | inactive | inactive | inactive | inactive | inactive | inactive | inactive
O=C1Nc2ccc(Cl)cc2C(C#CC2CC2)(C(F)(F)F)O1 (stereo not given) | inactive |  | inactive | inactive |  | inactive |  |  |  | inactive
CCN(CC)C(=O)c1ccc(O)c(OC)c1 | inactive | inactive | inactive | inactive | inactive | inactive | inactive | inactive | inactive | inactive
O=C(O)c1c(Cl)c(Cl)c(Cl)c(Cl)c1-c1c2cc(I)c(=O)c(I)c-2oc2c(I)c(O)c(I)cc12 | inactive | inactive | inactive | inactive | inactive | inactive | inactive | inactive | inactive | inactive
O=C(NCCN1CCOCC1)c1ccc(Cl)cc1 | inactive | inactive | inactive | inactive | inactive | inactive | inactive | inactive | inactive | inactive
COc1ccc(Cc2nccc3cc(OC)c(OC)cc23)cc1OC | inactive | inactive | inactive | inactive |  | inactive | inactive | inactive |  | inactive
CC/C(=C(\c1ccccc1)c1ccc(OCCN(C)C)cc1)c1ccccc1 | inactive | 12.6 µM (active) | inactive |  |  |  | inactive |  |  | inactive
NCCS | inactive | inactive | inactive | inactive | inactive | inactive | inactive | inactive | inactive | inactive
CCCCCN(C)CCC(O)(P(=O)(O)O)P(=O)(O)O | inactive | inactive | inactive | inactive | inactive | inactive | inactive | inactive | inactive | inactive
CCN1CCC[C@H]1CNC(=O)c1cc(S(N)(=O)=O)ccc1OC | inactive | inactive | inactive | inactive | inactive | inactive | inactive | inactive | inactive | inactive
